# Reference: PubChem BioAssay AID2185 (Vanderbilt High Throughput Screening Facility, 2009)
# Entries with a potency or affinity are not part of this list. Values without a mark were called inactive. The rule behind the calls is not given here.
# Biological target: Metabotropic glutamate receptor 4 (Rattus norvegicus) (UniProt P31423)
# Assay: PubChem AID 2185
# Conditions: HEK/GIRK cells expressing rat mGluR4, thallium flux PAM; active compounds read high
# Chain of Metabotropic glutamate receptor 4 (Rattus norvegicus) (P31423 whole entry, looked up): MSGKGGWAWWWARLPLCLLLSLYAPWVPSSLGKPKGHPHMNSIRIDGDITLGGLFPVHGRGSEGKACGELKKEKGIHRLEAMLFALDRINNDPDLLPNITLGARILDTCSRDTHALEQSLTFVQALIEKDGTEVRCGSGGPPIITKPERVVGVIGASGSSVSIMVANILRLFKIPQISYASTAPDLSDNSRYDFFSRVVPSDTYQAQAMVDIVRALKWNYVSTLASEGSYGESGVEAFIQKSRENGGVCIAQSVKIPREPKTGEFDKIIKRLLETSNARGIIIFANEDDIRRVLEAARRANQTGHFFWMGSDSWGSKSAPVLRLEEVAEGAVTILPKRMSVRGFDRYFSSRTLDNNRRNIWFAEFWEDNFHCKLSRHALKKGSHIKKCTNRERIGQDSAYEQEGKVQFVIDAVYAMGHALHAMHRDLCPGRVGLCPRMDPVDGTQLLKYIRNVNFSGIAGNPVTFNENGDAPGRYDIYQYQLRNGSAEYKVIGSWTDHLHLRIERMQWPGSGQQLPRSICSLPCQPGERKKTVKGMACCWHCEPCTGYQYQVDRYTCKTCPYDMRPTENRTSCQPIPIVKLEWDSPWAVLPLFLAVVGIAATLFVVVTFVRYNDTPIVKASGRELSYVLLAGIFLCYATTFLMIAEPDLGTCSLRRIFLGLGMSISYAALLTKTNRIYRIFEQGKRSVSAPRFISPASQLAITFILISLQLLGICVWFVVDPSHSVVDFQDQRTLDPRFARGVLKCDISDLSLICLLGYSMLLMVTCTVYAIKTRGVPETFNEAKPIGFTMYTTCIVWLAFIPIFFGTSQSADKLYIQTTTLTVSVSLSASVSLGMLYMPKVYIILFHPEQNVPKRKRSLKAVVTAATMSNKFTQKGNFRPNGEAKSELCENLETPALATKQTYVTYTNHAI
structure (smiles),measurement,value
N#Cc1ccc(NC(=O)c2ccccn2)cc1C(F)(F)F,% glutamate max,26.3%
